12-hLO inh: qHTS Assay for Inhibitors of 12-hLO (12-human lipoxygenase) | AID 1452, 2008 | Potency, µM (highest dose often 57.1 µM), inactives show at the top dose activity change, negative = inhibition, usual class: inhibitors | Polyunsaturated fatty acid lipoxygenase ALOX12 (Homo sapiens), P18054 | 150,000 compounds, 0.12% hits | purified 12-hLO, xylenol orange hydroperoxide absorbance; active = well fitted inhibition curve with a large enough effect; inconclusive = small, poorly fitted or top-dose-only effect; also: potency is read from the fitted curve at half-maximal effect; nearly all actives have a fitted effect of over 55% in size
Target sequence (P18054 whole entry, looked up): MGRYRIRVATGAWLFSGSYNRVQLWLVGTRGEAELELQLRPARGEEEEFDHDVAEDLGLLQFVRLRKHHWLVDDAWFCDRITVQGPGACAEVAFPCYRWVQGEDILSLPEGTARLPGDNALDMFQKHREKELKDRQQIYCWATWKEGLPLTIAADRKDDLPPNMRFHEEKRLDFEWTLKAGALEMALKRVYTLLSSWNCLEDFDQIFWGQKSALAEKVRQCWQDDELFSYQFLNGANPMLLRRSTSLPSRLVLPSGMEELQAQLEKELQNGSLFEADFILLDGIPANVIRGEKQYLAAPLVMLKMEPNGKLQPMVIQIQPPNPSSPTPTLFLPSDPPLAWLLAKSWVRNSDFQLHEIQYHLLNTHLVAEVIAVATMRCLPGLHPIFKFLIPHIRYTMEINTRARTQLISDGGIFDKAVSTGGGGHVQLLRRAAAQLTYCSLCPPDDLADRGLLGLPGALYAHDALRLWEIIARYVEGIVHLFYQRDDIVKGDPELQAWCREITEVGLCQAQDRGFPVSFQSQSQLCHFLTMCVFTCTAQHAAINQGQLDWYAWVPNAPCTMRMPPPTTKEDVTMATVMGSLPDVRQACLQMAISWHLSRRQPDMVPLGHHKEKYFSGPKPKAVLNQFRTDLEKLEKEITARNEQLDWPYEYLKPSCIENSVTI
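Hydroperoxide output read as Fe(III)-xylenol orange absorbance, 573-to-405 nm ratio, after 30 min reaction with 40 uM arachidonic acid. Enzyme: 150 nM purified human 12hLO, 15 min compound preincubation; 25 mM Hepes pH 7.0, room temperature.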
Lamin A splicing: qHTS Assay for Modulators of Lamin A Splicing. AID 1487, 2009. Potency, µM (top dose mostly 46.1 µM), for inactives: at the highest dose ratio change, negative = inhibition, actives largely listed as inhibitors. 200,000 compounds, 0.01% hits. HeLa LMNA splicing GFP/RFP minigene ratio, 48 h; active = well fitted inhibition curve with a large enough effect in the signal ratio, with a control signal flat, not every such curve was filed as active; inconclusive = small, poorly fitted or top-dose-only effect, or effect the other way, or a change in a side signal; the % refers to the signal ratio; also: potency is read from the fitted curve at half-maximal effect
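S3 HeLa stable clones carrying a lamin A-EGFP splicing minigene plus DsRed2 were seeded at 600 cells/well in Opti-MEM with 2% FBS, pin-dosed and incubated 48 h at 37°C. Acumen cytometry (488 nm) gave the GFP/RFP total-intensity ratio.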
ALDH1A1 block: qHTS Assay for Inhibitors of Aldehyde Dehydrogenase 1 (ALDH1A1); Aldehyde dehydrogenase 1A1 (Homo sapiens), P00352; Potency, µM (top dose mostly 75.3 µM), inactives show at the top dose activity, negative = inhibition, actives largely listed as inhibitors; 220,000 compounds, 7.3% hits; Purified ALDH1A1, NADH fluorescence, propionaldehyde substrate;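 also: potency is read from the fitted curve at half-maximal effect; plate controls were no enzyme wells and a reference inhibitor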
HPGD inh: qHTS Assay for Inhibitors of HPGD (15-Hydroxyprostaglandin Dehydrogenase); 15-hydroxyprostaglandin dehydrogenase [NAD(+)] (Homo sapiens), P15428; purified HPGD, NADH fluorescence kinetic, PGE2 substrate; Potency, µM, for inactives: top-dose activity change, negative = inhibition, usual class: inhibitors; 150,000 compounds, 4.3% hits; AID 894, 2007; also: potency is read from the fitted curve at half-maximal effect
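NADH formation kinetics: reaction with 30 uM PGE2 and 1 mM NAD+ (final), 20 nM enzyme, Tris-HCl pH 8 with Tween 20, after 15 min compound preincubation at room temperature. Fluorescence change, last versus first of five reads.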
PNC assembly inh: High Content Assay for Compounds that inhibit the Assembly of the Perinucleolar Compartment; PC3M PTB-GFP, PNC prevalence imaging, 16 h; active compounds read low; activity change (PNC), negative = inhibition, % at 10 µM; 140,000 compounds, 3.1% hits; AID 2417, 2010;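 active = readout at or below -70, meaning at least 70% loss of cells showing the perinucleolar compartment, a nuclear body marking cancer cells; inconclusive = readout between -30 and a set limit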;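 also: plate controls were DMSO wells for no effect and camptothecin positive control wells for full effect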
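Read-out is percentage of cells bearing a perinucleolar compartment, from automated 20x imaging of fixed, Hoechst-stained PC3M PTB-GFP cells. Cells were seeded 4 h, then exposed 16 h to compound (23 nl of library stock) in duplicate plates.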
* hit, by the source's call; u = inconclusive; x = not tested or not shown; [ ] = remark or other dose. Rows were chosen to be rich in hits. Some 10% of all compounds tested hit in one or more screens of this group. Unless noted, calls follow the shape of the dose curve; as a rule, active = well fitted inhibition curve with a large enough effect (not every such curve was filed as active); inconclusive = small, poorly fitted or top-dose-only effect, or another doubt; inactive = no such curve, though single readings can be large or run the other way. Unless noted, % is scaled to controls: 0 for no effect and ±100 for the full control effect.

SMILES | 12-hLO inh | Lamin A splicing | ALDH1A1 block | HPGD inh | PNC assembly inh
CCOC(=O)CCNCC1COc2ccccc2O1 (configuration not stated) | 4.9% | -11.8% | 6.5% | -4.2% | -92.5*
CCOC(=O)c1cnn(-c2ccc(C(=O)Nc3cc(OC)c(OC)c(OC)c3)cc2)c1N | x | -11.0%[46 µM] | x | x | x
COc1ccc(C2CC(c3c(O)cc(C)oc3=O)=NCCS2)c(OC)c1 (configuration not stated) | -21.3% | u | u | 15.8µM* | -113.7*
CCCOc1cc(C)nc(-c2ccccc2O)n1 | -10.2% | u | 10µM* | x | -19.3
COC(=O)c1ccc(-n2c(/C=C/c3cc(OC)c(OC)c(OC)c3)nc3cc(Cl)ccc3c2=O)cc1 | x | -5.5%[46 µM] | x | x | x
O=C1c2cccnc2C(Nc2ccc(S(=O)(=O)N3CCCCC3)cc2)N1Cc1ccccc1 (configuration not stated) | -0.5% | 1.8% | -11.6% | -8.4% | 13.4
O=C1c2ccccc2C(=O)N1CCCCSc1nnnn1-c1ccccc1 | -13.8% | u | 0.178µM* | 7.94µM* | 17.6
COc1ccccc1NC(=O)Cn1cc(S(=O)(=O)Cc2ccccc2)c2ccccc21 | x | 3.2%[46 µM] | x | x | x
CC(C)Cc1nc(NCCN2CCOCC2)c(C#N)c2c1COC(C)(C)C2 | 0.8% | -1.2% | -1.2% | -2.8% | u
O=C(NCc1cccs1)c1ccc2c(c1)OCCO2 | -1.3% | -6.7% | 3.8% | 25.1µM* | u
CCSc1n[nH]c(=S)s1 | x | -5.0%[46 µM] | 1.78µM* | x | x
COc1ccc(-c2cn3c(n2)sc2cc(C(=O)NCCc4ccccc4)ccc23)cc1 | x | 7.2%[46 µM] | x | x | x
COc1ccc(C=O)cc1OS(=O)(=O)c1ccc(NC(C)=O)cc1 | 3.9% | -15.8% | -9.3% | u | 15.1
O=C1CC(c2ccc3c(c2)OCO3)c2ccc(O)cc2O1 (configuration not stated) | -1.8%[0.00818 µM] | x | 8.8% | -2.8% | x
CCCN(CCC)C[C@@H]1CCCCN1CCNC(=O)N1c2ccccc2C(=O)Nc2cccnc21 | -0.6% | x | 1.1% | -7.8% | x
Clc1cccc(-c2nn3c(COc4ccccc4)nnc3s2)c1 | 2.9% | 9.8% | 3.3% | -10.4% | -0.9
CN(C)S(=O)(=O)Nc1ccc(Oc2ccccc2)cc1 | -6.1% | -20.6% | -0.4% | 12.6µM* | 14.4
O=C1COc2ccc(-c3csc(NCCc4ccccc4)n3)cc2N1 | x | -18.8%[46 µM] | u | x | x
N#CC1=C(S)N(c2ccccc2)C(c2cccs2)NC1=O (configuration not stated) | 2.4% | 2.2% | 20µM* | 31.6µM* | 35.3
NS(=O)(=O)c1cccc(NC(=S)NC(=O)C23CC4CC(CC(C4)C2)C3)c1 | u | u | 28.2µM* | -23.5% | -19.4
CCC/C=C(\CCC)C(NC(=O)Oc1ccc(F)cc1)c1ccc(C(=O)OC)cc1 (configuration not stated) | -1.1% | x | 5.1% | -8.2% | x
CCOC(=O)c1sc(=S)n(-c2ccc3c(c2)OCO3)c1N | -2.3% | 9.2%[0.0737 µM] | 10µM* | 7.94µM* | 26.8
C/C=C/c1ccc(OCCCNC)c(OC)c1 | -9.4% | -2.6% | 28.2µM* | -2.4% | -7.4
S=c1[nH]nc(-c2ccccn2)n1/N=C/c1cccc(Cl)c1 | x | 13.6%[46 µM] | u | x | x
CCCCn1cnc2c(oc3nc4c(cc32)CCCC4)c1=O | x | x | 1.26µM* | x | x
SMILES | 12-hLO inh | Lamin A splicing | ALDH1A1 block | HPGD inh | PNC assembly inh
COc1cccc(OCc2nc3ccccc3c(=O)n2N)c1 | 0.2% | -7.1% | -9.2% | -1.2% | -29.3
O=C(O)CC1S/C(=N/N=C/c2ccc(-c3ccc(Cl)cc3[N+](=O)[O-])o2)NC1=O (configuration not stated) | u | 1.1% | 22.4µM* | 8.91µM* | -28.2
C[C@]12CC[C@H]3c4ccc(OC[C@H]5CO5)cc4CC[C@H]3[C@H]1CC[C@@H]2O | x | x | 18.1%[13.5 µM] | x | x
C=CCn1c(Cc2nc3ccc(Cl)cc3[nH]2)n[nH]c1=S | -23.3% | 6.1% | 10µM* | u | u
COc1ccccc1-n1cnnc1SCC(=O)Nc1ncc(Cl)cc1Cl | 2.4% | -5.8% | 4.47µM* | -4.3% | u
C/C=C(/C(=C/C)c1ccc(O)cc1)c1ccc(O)cc1 | u | u | -4.9% | -9.0% | 34.8
COc1ccc([C@@H](Nc2ccccn2)c2cc(C(C)(C)C)cc(C(C)(C)C)c2O)cc1 | -1.1%[11.4 µM] | x | 11.0%[13.5 µM] | -2.4% | x
Nc1c[n+](N2CCOCC2)no1 | -8.3% | x | -9.7% | -19.5% | x
Cc1ccc(S(=O)(=O)N2CCN(CC(=O)NC3CCCc4ccccc43)CC2)cc1C (configuration not stated) | -11.2% | -28.1% | 0.447µM* | -10.4% | 35.9
CCOC(=O)COc1ccc(S(=O)(=O)NCCC2=CCCCC2)cc1 | 1.5% | -6.9% | 31.6µM* | -10.5% | u
CC(C)NC(=O)c1ccc2c(c1)nc1n2CCCCC1 | x | 0.7%[46 µM] | x | x | x
Cc1cccc(C)c1Nc1nnc(SCc2cc([N+](=O)[O-])cc3c2OCOC3)s1 | 3.2% | 3.2% | 22.4µM* | 11.2µM* | -0.7
O=C(CSC1=NC2(CCCCCC2)N=C1c1ccccc1)Nc1ccc2c(c1)OCCO2 | -7.2% | u | 22.4µM* | -14.3% | -118.9*
Cc1ccc(S(=O)(=O)N2CCN(C(=O)N3CCOCC3)C2C(C)C)cc1 (configuration not stated) | -0.6% | 2.1% | -1.8% | -1.1% | -24.6
COc1ccc(S(=O)(=O)N2CCN(CC(=O)Nc3cc(OC)cc(OC)c3)CC2)cc1 | -5.8% | -20.2% | u | -12.1% | 55.9
COc1ccc(NS(=O)(=O)c2ccc(-n3cccn3)cc2)cc1OC | x | -12.9%[46 µM] | x | x | x
Cc1nc(SCC(=O)Nc2nc3ccccc3s2)c(C#N)c(C)c1C | 1.2% | -3.1% | u | 28.2µM* | 15.8
Nc1ccc(O)c2c1C(=O)c1ccccc1C2=O | -10.1% | u | -3.9% | 12.6µM* | 9.3
CC1=C(C(=O)Nc2ccccn2)C(c2ccc(Cl)cc2Cl)NC(=S)N1 (configuration not stated) | x | x | 2.51µM* | x | x

Screening data (PubChem BioAssay)
